High-throughput results from PubChem BioAssay.
Only some compounds are listed: those with a hit (about 7.4% of all), similar ones and a draw of the others.
NPC1 prom act: activates the NPC1 promoter; Huh7 NPC1 promoter luciferase reporter, 24 h; Potency, µM (titrated, usually from 9.22 µM), for inactives: at the top dose activation, usual class: activators; actives 2.4% (n = 320,000); AID 485313; note: % of control where 0% means no effect; nearly all actives have a fitted effect of over 60% in size
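In 1536-well qHTS, Huh7 cells harboring an NPC1 promoter–luciferase construct received compound for 24 h; activation was quantified by luminescence following luciferase reagent addition.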
SMN2 splice enh: increases expression of the SMN2 splice variant; HEK293 SMN2-luciferase splicing reporter, luminescence, 30-36 h; Potency, µM (top dose mostly 46.1 µM), inactives show top-dose activity change, positive = activation, usual class: activators; actives 2.8% (n = 210,000); note: % of control where 0% means no effect; nearly all actives have a fitted effect of over 55% in size
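HEK293 cells carry an SMN2 minigene-luciferase reporter in which exon 7 inclusion puts luciferase in frame. Cells were seeded at 2000 cells/well, attached for 10-12 hours, then exposed to compounds for 30-36 hours at 37C before ONE-Glo luminescence.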
FLuc counter: inhibits or activates purified firefly luciferase, miR-21 counter-screen; P08659; purified FLuc, Km substrates, luminescence inhibition; Potency, µM (series often up to 57.5 µM), inactives show at the highest dose activity change, negative = inhibition, actives largely listed as inhibitors; actives 6.9% (n = 360,000); AID 588342;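 note: plate controls were vehicle for no effect and reference inhibitor for full effect; nearly all actives have a fitted effect of over 55% in size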
Target sequence (P08659 whole entry, looked up): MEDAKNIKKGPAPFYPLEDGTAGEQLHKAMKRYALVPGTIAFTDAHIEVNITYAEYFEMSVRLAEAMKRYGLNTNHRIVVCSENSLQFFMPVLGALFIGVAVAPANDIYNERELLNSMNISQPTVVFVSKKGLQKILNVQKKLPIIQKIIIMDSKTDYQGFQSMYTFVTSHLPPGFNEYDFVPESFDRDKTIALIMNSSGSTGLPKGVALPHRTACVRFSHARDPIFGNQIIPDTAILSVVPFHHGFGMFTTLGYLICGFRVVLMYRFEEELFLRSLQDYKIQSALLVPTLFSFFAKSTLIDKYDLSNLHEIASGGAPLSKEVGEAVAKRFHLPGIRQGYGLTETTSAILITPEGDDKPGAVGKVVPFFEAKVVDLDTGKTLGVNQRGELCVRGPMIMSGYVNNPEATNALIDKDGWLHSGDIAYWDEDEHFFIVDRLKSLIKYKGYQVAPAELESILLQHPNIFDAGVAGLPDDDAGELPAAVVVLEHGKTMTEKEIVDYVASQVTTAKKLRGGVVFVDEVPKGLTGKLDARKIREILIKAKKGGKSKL
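Biochemical qHTS of compounds, final roughly 60 µM downward over six points, against 10 nM purified firefly luciferase using Km concentrations of substrates (10 uM D-luciferin, 10 uM ATP) in Tris acetate pH 7.5 buffer; luminescence output.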
Rab9 promoter act: activators of Rab9 promoter. Huh7 Rab9 promoter-luciferase reporter, luminescence, 24 h. AID 485297. actives 2.8% (n = 320,000). Potency, µM (titrated, usually from 9.22 µM), without a hit: top-dose activation, negative = inhibition, hits mostly activators; note: % of control where 0% means no effect; nearly all actives have a fitted effect of over 60% in size
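Luciferase signal after 10 min detection reagent at ambient indicates Rab9 promoter upregulation; stably transfected Huh7 cells were treated 24 h with compound in DMSO at 37 °C, 5% CO2.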
ELG1 genotoxic: inducers of genotoxicity in HEK293T ELG1-luciferase cells. HEK293T ELG1-luciferase reporter, luminescence, 16 h. Potency, µM (titrated, usually from 46 µM), inactives show at the top dose activity change, positive = activation, hits mostly activators. actives 1.3% (n = 330,000). AID 504466; note: % of control where 0% means no effect; nearly all actives have a fitted effect of over 60% in size
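Genotoxic stress is detected as increased luminescence from luciferase-tagged ELG1 in HEK293T cells, measured with ONE-Glo after a 16 hr treatment at 37 °C.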
Numbers without * were called inactive; [ ] = dose if it differs, or a comment. Calls come from the whole dose curve; as a rule, active = well fitted curve in the direction sought with a large enough effect; inconclusive = small, poorly fitted or top-dose-only effect, or another doubt; inactive = no such curve, though single readings can be large; an effect the other way counts as inactive or inconclusive. Potency is the fitted concentration of half-maximal effect.

How did CCCN(CCC)c1ncnc2c1cnn2-c1ccc(OC)cc1 do in these assays?
NPC1 prom act: 0.71µM*; SMN2 splice enh: inconclusive; FLuc counter: 2.4µM*; Rab9 promoter act: 0.45µM*; ELG1 genotoxic: 1.2µM*

How did O=C(/C=C/NNC(=O)c1ccccc1)c1ccc(Br)cc1 do in these assays?
NPC1 prom act: 7%; SMN2 splice enh: 4%; FLuc counter: 27µM*; Rab9 promoter act: 0%; ELG1 genotoxic: inconclusive

Results for COc1ccc(NC(=O)Cc2noc3ccc(C)cc23)cc1Cl ?
FLuc counter: -4%

How did Cc1ccc(NC(=S)N2CCC(O)CC2)c(C)c1 do in these assays?
NPC1 prom act: -8%; SMN2 splice enh: -4%; FLuc counter: -3%; Rab9 promoter act: -1%; ELG1 genotoxic: -4%

How did COC(=O)C(Cc1ccc(OC(=O)c2ccccc2Cl)cc1)N1Cc2ccccc2C1=O (stereo not given) do in these assays?
NPC1 prom act: inconclusive; SMN2 splice enh: 28%; FLuc counter: inconclusive; Rab9 promoter act: 4µM*; ELG1 genotoxic: 15%

How did O=[N+]([O-])c1cccc(N=Cc2sc3ccccc3c2O)c1 do in these assays?
NPC1 prom act: 26%; SMN2 splice enh: 9%; FLuc counter: inconclusive; Rab9 promoter act: inconclusive; ELG1 genotoxic: inconclusive

What do the screens show for `O=C(COc1ccc(-c2ccccc2)cc1)N/N=C/c1ccccc1Br`?
NPC1 prom act: -3%; SMN2 splice enh: 0%; FLuc counter: inconclusive; Rab9 promoter act: -1%; ELG1 genotoxic: -1%

How did CCc1cccc(NC(=O)COC(=O)/C=C/c2cccs2)c1 do in these assays?
NPC1 prom act: -4%; FLuc counter: -5%; Rab9 promoter act: 2%; ELG1 genotoxic: 2%

What do the screens show for `COc1ccc(NC(=O)c2ccccc2NC(=O)C2CCCO2)cc1` (stereo not given)?
NPC1 prom act: 26%; SMN2 splice enh: 20µM*; FLuc counter: -10%; Rab9 promoter act: inconclusive; ELG1 genotoxic: inconclusive

How did Cc1cc(C)cc(NC(=O)Nc2ccc3c(c2)CCC3)c1 do in these assays?
NPC1 prom act: inconclusive; FLuc counter: -20%; Rab9 promoter act: inconclusive; ELG1 genotoxic: 14%

What do the screens show for `O=C(Nc1ccccc1C(=O)O)c1cccc(NC(=O)c2ccc(Br)o2)c1`?
NPC1 prom act: -2%; SMN2 splice enh: 4%; FLuc counter: 19µM*; Rab9 promoter act: 2%; ELG1 genotoxic: 1%

What do the screens show for `COc1ccc(C(=O)NC(=O)Nc2ncccc2C)cc1`?
NPC1 prom act: inconclusive; SMN2 splice enh: inconclusive; FLuc counter: 17µM*; Rab9 promoter act: 3.5µM*; ELG1 genotoxic: inconclusive

How did COc1ccccc1C1=NNC(=NCc2ccccc2)SC1 do in these assays?
NPC1 prom act: 11%; SMN2 splice enh: -5%; FLuc counter: inconclusive; Rab9 promoter act: 20%; ELG1 genotoxic: 6%

What do the screens show for `CCCCN1CCc2nc(N3CCN(c4ncccn4)CC3)ncc2C1`?
FLuc counter: -4%

What do the screens show for `C=CCc1ccc(OCCOc2cccc3ccc(C)nc23)c(OC)c1`?
NPC1 prom act: -2%; SMN2 splice enh: 7%; FLuc counter: 11µM*; Rab9 promoter act: 3%; ELG1 genotoxic: -6%

Results for COCC(C)NC(=O)c1cc(-c2cccc(OC)c2)on1 (stereo not given) ?
NPC1 prom act: inconclusive; SMN2 splice enh: inconclusive; FLuc counter: inconclusive; Rab9 promoter act: 2.2µM*; ELG1 genotoxic: inconclusive

How did CCn1cc(Cl)c(C(=O)Nc2ccc3c(c2)OCCO3)n1 do in these assays?
NPC1 prom act: 3.2µM*; SMN2 splice enh: 11µM*; FLuc counter: 6µM*; Rab9 promoter act: 1.6µM*; ELG1 genotoxic: inconclusive

What do the screens show for `COc1ccc(OC)c(C2Nc3nc4ccccc4n3C(C)=C2C(=O)Nc2ccc(C)cc2C)c1` (stereo not given)?
NPC1 prom act: -7%; SMN2 splice enh: 7.9µM*; FLuc counter: 6%; Rab9 promoter act: -6%; ELG1 genotoxic: 1%

How did C=CCNC(=S)Nc1sc2c(c1C#N)CCCC2 do in these assays?
NPC1 prom act: -1%; SMN2 splice enh: 12%; FLuc counter: 21µM*; Rab9 promoter act: 2%; ELG1 genotoxic: -1%

What do the screens show for `COc1ccc(OC(=O)c2c(C)nn(-c3ccccc3)c2C)cc1`?
NPC1 prom act: inconclusive; FLuc counter: 15µM*; Rab9 promoter act: inconclusive; ELG1 genotoxic: inconclusive

What do the screens show for `N/C(=N\OC(=O)C1CCCCC1)c1ccncc1`?
NPC1 prom act: 3%; FLuc counter: inconclusive; Rab9 promoter act: -3%; ELG1 genotoxic: 10%

How did C/C(=C1/C(=O)N(c2ccc([N+](=O)[O-])cc2)N=C1c1ccccc1)N(C)C do in these assays?
NPC1 prom act: inconclusive; SMN2 splice enh: -32%; FLuc counter: 3%; Rab9 promoter act: 21%; ELG1 genotoxic: -4%

What do the screens show for `O=C(N/N=C/c1cccs1)c1n[nH]c2c1CCCC2`?
NPC1 prom act: inconclusive; FLuc counter: 0.85µM*; Rab9 promoter act: 0.1µM*; ELG1 genotoxic: inconclusive

What do the screens show for `COc1ccccc1C(=O)NCC(=O)N/N=C/c1ccc2c(c1)OCO2`?
NPC1 prom act: -2%; FLuc counter: 17µM*; Rab9 promoter act: 0%; ELG1 genotoxic: 4%

How did Cc1ccc(-c2cc(-c3ccc4c(c3)NC(=O)CO4)nc3c2COc2ccc(C)cc2-3)cc1 do in these assays?
SMN2 splice enh: 2%; FLuc counter: inconclusive

What do the screens show for `COc1ccc(-c2cn3nc(N4CCCC(C(=O)NCc5ccccc5OC)C4)sc3n2)cc1` (stereo not given)?
FLuc counter: 17µM*

What do the screens show for `COc1ccc(CCN2C(=NC(=O)CC(C)C)SC3CS(=O)(=O)CC32)cc1` (stereo not given)?
NPC1 prom act: -2%; SMN2 splice enh: 17%; FLuc counter: 3%; Rab9 promoter act: 2%; ELG1 genotoxic: -5%

What do the screens show for `Oc1cccc(NC(=S)N=Nc2c(O)[nH]c3ccccc23)c1`?
NPC1 prom act: 16%; FLuc counter: 19µM*; Rab9 promoter act: 22%; ELG1 genotoxic: inconclusive

What do the screens show for `CCNC(=O)c1c(NC(=O)c2nc(S(=O)(=O)CC)ncc2Cl)sc2c1CCCC2`?
SMN2 splice enh: 4%; FLuc counter: inconclusive

What do the screens show for `Cc1ccc(-c2csc(-c3ccncc3)n2)cc1`?
NPC1 prom act: inconclusive; SMN2 splice enh: inconclusive; FLuc counter: 11µM*; Rab9 promoter act: 4µM*; ELG1 genotoxic: inconclusive

What do the screens show for `O=C(O)c1ccc(N2Cc3ccccc3C2)cc1O`?
NPC1 prom act: 21%; SMN2 splice enh: -6%; FLuc counter: 24µM*; Rab9 promoter act: 27%; ELG1 genotoxic: 3%

What do the screens show for `COc1cccc(/C=C/C(=O)c2ccc(NC3=NCCCS3)cc2)c1`?
NPC1 prom act: -3%; SMN2 splice enh: -26%; FLuc counter: 11µM*; Rab9 promoter act: 1%; ELG1 genotoxic: inconclusive

What do the screens show for `COc1c(C)cc(C(=O)C2CCCN(S(=O)(=O)N(C)C)C2)cc1C` (stereo not given)?
NPC1 prom act: 0%; FLuc counter: -8%; Rab9 promoter act: -5%; ELG1 genotoxic: -7%

How did CCOc1ccc(Nc2nc(N)nc(CCl)n2)cc1 do in these assays?
NPC1 prom act: -43%; FLuc counter: 3µM*; Rab9 promoter act: -53%; ELG1 genotoxic: 10%
